Sampled rows, rich in hits. Any-hit rate of the full collection: about 5.6%.
PHOSPHO1 block – inhibitors of human PHOSPHO1 phosphatase. Q8TCT1. recombinant PHOSPHO1, absorbance phosphatase assay. inhibition, % at 13.3 µM. 1.1% of 290,000 active; in the data active = inhibition above about 60%
Target sequence (Q8TCT1 whole entry, looked up): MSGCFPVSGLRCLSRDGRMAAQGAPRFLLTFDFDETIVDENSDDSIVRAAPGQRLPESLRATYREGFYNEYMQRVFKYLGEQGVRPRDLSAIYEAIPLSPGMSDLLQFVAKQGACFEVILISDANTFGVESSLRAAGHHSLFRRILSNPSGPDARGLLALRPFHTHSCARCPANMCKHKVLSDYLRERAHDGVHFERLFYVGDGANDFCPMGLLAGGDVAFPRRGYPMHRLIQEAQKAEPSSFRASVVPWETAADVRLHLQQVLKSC
ALR H2O2 inh – human ALR oxidase inhibition via reduced H2O2. purified ALR, DTT oxidation, H2O2 HRP-luminol luminescence. inhibition, % (test concentration not listed). 3.8% of 290,000 active. AID 485317;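 active = mean replicate inhibition above about 79%, with every replicate also reaching it, limit read from the data; inconclusive = only one of the two criteria met; inactive = mean below limit and not every replicate reaching it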
Target sequence (P55789 whole entry, looked up): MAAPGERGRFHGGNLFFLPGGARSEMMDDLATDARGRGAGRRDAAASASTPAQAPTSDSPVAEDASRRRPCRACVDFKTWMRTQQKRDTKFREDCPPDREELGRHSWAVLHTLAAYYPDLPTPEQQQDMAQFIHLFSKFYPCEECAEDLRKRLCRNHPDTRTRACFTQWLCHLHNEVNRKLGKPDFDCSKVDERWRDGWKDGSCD
PfGluPho inh – PfG6PD (Plasmodium falciparum) enzyme inhibition; PfGluPho enzyme, NADPH resazurin-diaphorase fluorescence; inhibition, % at 20 µM; 0.78% of 350,000 active; AID 504690;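 active = inhibition reaching at least a set limit at 20 µM in the primary screen, cut at about 59% in these data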
M18AAP inhibitor – blocks P. falciparum M18 aspartyl aminopeptidase; 1.2% of 290,000 active; recombinant PfM18AAP, H-Glu-NHMec fluorogenic cleavage; inhibition, % at 7.35 µM;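 active = inhibition above the campaign mean inhibition over all tested compounds plus 3 SD, cut at about 28% in these data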
Cardio protect – myocardial damage modulation in H9c2 cells | AID 588492 | 0.63% of 360,000 active | protection from H2O2 cell death, % at 20 µM | H9c2 cardiomyocytes, H2O2 injury protection, ATPLite, 2 h;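 active = compounds giving at least 50% protection of heart cells from peroxide-induced death in the single-dose screen, raw or plate-pattern-corrected value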
Of the large screens only hits and unclear results are named; the others gave an inactive call.

O=C(O)c1cc(-c2ccc(Cl)s2)nc2ccccc12	ALR H2O2 inh 93
CC(=O)N(c1cccc(C)c1)C1SC(=O)N(c2ccccc2)C1=O (stereo not given)	none
CC(=O)Nc1ccc(OCC(O)CN2CCN(c3ccc(C)c(Cl)c3)CC2)cc1 (stereo not given)	ALR H2O2 inh 98
Cc1cc(C)n(CC(O)Cn2c3ccccc3c3ccccc32)n1 (stereo not given)	none (no result: ALR H2O2 inh)
Cc1cccc2sc(NC(=O)C3CC3)nc12	none
CC(=O)Nc1cccc(NC(=O)c2cc(-c3cccnc3)nc3ccc(Br)cc23)c1	Cardio protect 80.4
O=c1oc2ccc(NS(=O)(=O)c3cccc4cccnc34)cc2s1	M18AAP inhibitor 31 (no result: ALR H2O2 inh)
COc1ccc(N2CCN(C(=O)CN(C)S(=O)(=O)c3cnc[nH]3)CC2)cc1	ALR H2O2 inh 87
COc1ncnc(OC)c1S(=O)(=O)Nc1ccc(C(F)(F)F)cc1	none (no result: ALR H2O2 inh)
COc1ccccc1OCCNC(=O)C1CC(=O)N(c2cccc(SC)c2)C1 (stereo not given)	none (no result: PHOSPHO1 block, ALR H2O2 inh, M18AAP inhibitor)
CC(=O)NCCSc1ccc(S(=O)(=O)N2CCCC2)cn1	none (no result: PHOSPHO1 block, M18AAP inhibitor)
Oc1cccc(C(=S)N2CCN(Cc3ccccc3)CC2)c1	M18AAP inhibitor 29
CSc1nc(NCCOCCO)c2sc3nc(-c4ccco4)c4c(c3c2n1)CCC4	ALR H2O2 inh 97
COc1ccc(CSc2nnnn2-c2ccccc2)cc1	none
COC(=O)c1[nH]c(=O)c2ccccc2c1OCc1ccccc1	none (no result: ALR H2O2 inh)
COc1cccc(/C=N/NC(=O)c2c(C)nc3ccc(Br)cn23)c1O	Cardio protect 58
Cc1cc(C)c2c(N)c(S(=O)(=O)Cc3ccccc3)sc2n1	ALR H2O2 inh 91.2
Nc1cccc(-c2csc(-n3ncc(C(=O)O)c3C(F)(F)F)n2)c1	ALR H2O2 inh 98.9 (no result: PHOSPHO1 block)
COc1ccccc1CNC(=O)Cn1cccc1C(=O)c1ccccc1C	PHOSPHO1 block 75.4
CCCNC(=S)NNC(=O)c1cc(-c2cccnc2)nc2ccccc12	none
COc1ccc(/C=C2\SC(c3ccc(C)cc3)=NC2=O)cc1OC	none
CCC(=O)NC(=S)Nc1ccc(N2CCN(C(=O)c3ccc(Cl)cc3)CC2)cc1	none
COc1ccc(NC2CCCN(C(=O)CCN3Cc4ccccc4C3=O)C2)cc1 (stereo not given)	ALR H2O2 inh 99
C(=N/N1CCN(c2ccccc2)CC1)/c1ccncc1	ALR H2O2 inh 96.7
COc1cnc(SCc2ccc(Cl)cc2Cl)nc1Cl	ALR H2O2 inh 98
CNC(=S)N(Cc1ccco1)Cc1cc2cc(OC)ccc2[nH]c1=O	none
CC(C)NC(=O)C1(C)CCN1C(=O)C(c1ccccc1)c1ccccc1 (stereo not given)	none (no result: PHOSPHO1 block, ALR H2O2 inh, PfGluPho inh, M18AAP inhibitor)
COC(=O)c1[nH]c2ccccc2c1Sc1ccccc1	none
COc1ccc(C(=O)/C=C/c2cccc(OCc3ccccc3)c2)cc1CSCC(=O)O	none
N/C(=N\NS(=O)(=O)c1cc(C(F)(F)F)cc(C(F)(F)F)c1)c1ccccn1	ALR H2O2 inh 85.2
Cn1ccnc1SCC(=O)Nc1cccc(O)c1	none
O=C(NNc1ccccc1)C(=O)NNS(=O)(=O)c1ccc([N+](=O)[O-])cc1	ALR H2O2 inh 98
Cc1ccccc1C(=O)Nc1ccccc1N1CCCCC1	none
CC1(C)Cc2nc3oc4c(=S)nc[nH]c4c3cc2CO1	ALR H2O2 inh 96
O=C(O)CSc1c2c(nc3cc(C(=O)Nc4cccc(C(F)(F)F)c4)ccc13)CCC2	ALR H2O2 inh 96
O=C(O)c1cccc(NN=C2c3ccccc3-c3ccccc32)c1	none (no result: ALR H2O2 inh)
CC(C)Cc1cc(C(C)(C)C)ccc1OC(=S)N(C)C	none
O=C(O)[C@H]1CCCC[C@H]1C(=O)Nc1ccc(Nc2ccccc2)cc1	ALR H2O2 inh 98
S=c1[nH]nc(Cc2c[nH]c3ccccc23)o1	PHOSPHO1 block 61.0
Brc1ccc(-c2nc3ncccn3c2Nc2ccc3c(c2)OCCO3)o1	ALR H2O2 inh 98
CN(C)S(=O)(=O)c1cccc(NC(=S)NCc2ccco2)c1	none
COc1ccc(Cl)cc1-c1n[nH]c(=S)n1C	PHOSPHO1 block 85, ALR H2O2 inh 89
CCC1(CC)Cc2ccccc2C(=O)N1	none
Cc1ccc(C(=O)O/N=C(\N)c2ccccn2)c(Cl)c1	ALR H2O2 inh 91
OCCN=Cc1c(O)[nH]c2ccccc12	ALR H2O2 inh 99
Cc1[nH]c2ccccc2c1C(=O)CN1CCSCC1	ALR H2O2 inh 97
CN1CCN(C(=O)C2Cc3c(-c4cccc(F)c4)ccnc3O2)CC1 (stereo not given)	none (no result: PHOSPHO1 block, ALR H2O2 inh, PfGluPho inh, M18AAP inhibitor)
CCOc1ccc(Cl)cc1S(=O)(=O)N1CCC(C(=O)NCC2CCCO2)CC1 (stereo not given)	none
COC(=O)c1sccc1NC(=O)Nc1cccc(C)c1C	PHOSPHO1 block 61
COc1ccc(C(O)c2nc(-c3cccc(NC(C)=O)c3)cs2)cc1 (stereo not given)	none (no result: PHOSPHO1 block, ALR H2O2 inh, PfGluPho inh, M18AAP inhibitor)
O=C(Nc1nc2ccc(SC(F)F)cc2s1)c1ccc(NS(=O)(=O)c2ccc(F)c(F)c2)cc1	ALR H2O2 inh 99
COc1ccc(Cl)cc1CSc1n[nH]c(C)n1	none
Cc1ccc(/C=C2/SC(=S)N(CCC(=O)N3CCOCC3)C2=O)cc1	none
CCOC(=O)C1=C(COC(=O)c2ccc(OC)c(S(=O)(=O)N3CCOCC3)c2)NC(=O)NC1C (stereo not given)	none (no result: PHOSPHO1 block, ALR H2O2 inh, M18AAP inhibitor)
C[C@H](CO)N1C[C@H](C)[C@@H](CN(C)C(=O)Nc2ccccc2)Oc2ccc(NC(=O)Nc3ccc(C(F)(F)F)cc3)cc2C1=O	none (no result: PHOSPHO1 block, M18AAP inhibitor)
O=C(Nc1ccc2snnc2c1)N1CCCCC1	ALR H2O2 inh inconclusive
Nc1ccc2nc(CCCCCCc3nc4ccc(N)cc4[nH]3)[nH]c2c1	none
CN(CCCNC(=O)C1CCCN(S(=O)(=O)c2cnc[nH]2)C1)c1ccccc1 (stereo not given)	ALR H2O2 inh 100
Cc1ccc(C(=O)N/C(=C\c2ccccc2F)c2nc(=S)[nH][nH]2)cc1	ALR H2O2 inh 98
COCC(C)NC(=O)c1cc(-c2cccc(OC)c2)on1 (stereo not given)	none
CC(C)N(Cc1nc(-c2ccc(Cl)cc2)no1)Cc1nccn1C	none
CCOc1ccc(S(=O)(=O)N2CCOCC2)cc1NS(=O)(=O)c1ccc(OC)c([N+](=O)[O-])c1	none (no result: PHOSPHO1 block, M18AAP inhibitor)
CNc1ncnc2c1cnn2C1CCCCO1 (stereo not given)	none (no result: PHOSPHO1 block, ALR H2O2 inh, M18AAP inhibitor)
COc1cc(/C=C/C(=O)OCC(=O)N2CCCC2)cc(OC)c1OC	none (no result: PHOSPHO1 block, M18AAP inhibitor)
CC(C)CNC(=O)C1(C)CCCN1C(=O)CCc1cccs1 (stereo not given)	none (no result: PHOSPHO1 block, ALR H2O2 inh, PfGluPho inh, M18AAP inhibitor)
CCCNc1c(NS(=O)(=O)c2ccc3c(c2)CCCC3)c(=O)oc2ccccc12	none
CN(C)NC(=S)NC(=O)C12CC3CC(CC(C3)C1)C2	ALR H2O2 inh 92
O=NNc1nc2ccccc2n1Cc1ccccc1	Cardio protect 71.6
Cc1ccc(C(=O)Oc2csc(=S)n2C(=O)c2ccc(C)cc2)cc1	PfGluPho inh 60
CC(C)OCCCNC(=O)c1sc(=S)n(C)c1N	none (no result: ALR H2O2 inh)
O=C(C[C@H]1C/C=C\CCCC(=O)OC[C@H]2CCCN2C1=O)NCCO	none (no result: PHOSPHO1 block, M18AAP inhibitor)

Screens (PubChem BioAssay)
